Source: PubChem (National Center for Advancing Translational Sciences (NCATS))
Rows were chosen to be rich in hits. Some 11% of all compounds tested hit in one or more screens of this group.
BAZ2B block: qHTS Assay for Inhibitors of BAZ2B; Bromodomain adjacent to zinc finger domain protein 2B (Homo sapiens), Q9UIF8; AlphaScreen BAZ2B-H3K14Ac peptide displacement; Potency, µM (top dose mostly 114 µM), hits mostly inhibitors; hit rate 4.4% among 360,000; AID 504333, 2011; also: nearly all actives have a fitted effect of over 60% in size
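Inhibition is scored as reduced AlphaScreen emission. The BAZ2B/b-H3(5-23)K14Ac complex (50 nM each) in PBS pH 7.4, 0.01% Tween-20 meets compound (up to 110 uM) for 30 min at RT before bead addition.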
L3MBTL1 block: qHTS Assay for the Inhibitors of L3MBTL1; Potency, µM (series often up to 57.1 µM), hits mostly inhibitors; hit rate 0.66% among 230,000; Lethal(3)malignant brain tumor-like protein 1 (Homo sapiens), Q9Y468; AlphaScreen L3MBTL1–H3K9me1 peptide binding; also: nearly all actives have a fitted effect of over 60% in size
Target sequence (Q9Y468 whole entry, looked up): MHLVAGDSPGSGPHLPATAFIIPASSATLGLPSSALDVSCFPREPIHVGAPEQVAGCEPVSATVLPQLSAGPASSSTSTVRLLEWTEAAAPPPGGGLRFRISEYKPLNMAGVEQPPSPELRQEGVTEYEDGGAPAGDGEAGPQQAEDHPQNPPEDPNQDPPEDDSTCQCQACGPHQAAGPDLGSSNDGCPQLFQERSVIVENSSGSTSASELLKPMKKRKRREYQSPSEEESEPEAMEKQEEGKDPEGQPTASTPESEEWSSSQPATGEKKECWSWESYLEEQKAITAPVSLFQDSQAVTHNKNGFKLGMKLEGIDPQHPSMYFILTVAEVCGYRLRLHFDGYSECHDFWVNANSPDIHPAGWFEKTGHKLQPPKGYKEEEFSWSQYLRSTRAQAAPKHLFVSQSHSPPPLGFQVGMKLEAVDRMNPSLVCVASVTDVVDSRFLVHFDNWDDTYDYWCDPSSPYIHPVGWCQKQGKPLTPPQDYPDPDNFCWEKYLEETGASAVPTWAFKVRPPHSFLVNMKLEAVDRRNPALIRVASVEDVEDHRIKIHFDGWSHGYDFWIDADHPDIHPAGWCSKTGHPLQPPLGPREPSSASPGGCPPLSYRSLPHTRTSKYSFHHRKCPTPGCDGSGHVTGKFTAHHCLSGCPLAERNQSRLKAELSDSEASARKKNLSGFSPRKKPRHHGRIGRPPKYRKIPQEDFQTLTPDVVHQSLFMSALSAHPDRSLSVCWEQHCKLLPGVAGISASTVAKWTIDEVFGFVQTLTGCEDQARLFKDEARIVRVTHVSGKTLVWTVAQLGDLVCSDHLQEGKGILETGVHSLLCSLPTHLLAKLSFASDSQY
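First, the protein-peptide complex forms for 30 min at room temperature (L3MBTL1 50 nM, biotinylated H3K9me1 peptide 75 nM). Next, compounds are pin-transferred and incubated 30 min. Finally, AlphaScreen beads are added and read after 30 min.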
HP1b binding inh: HTS for Inhibitors of HP1-beta Chromodomain Interactions with Methylated Histone Tails; hit rate 0.56% among 390,000; AlphaScreen HP1-beta / biotin-H3K9me3 peptide binding; Chromobox protein homolog 1 (Homo sapiens), P83916; Potency, µM (highest dose often 114 µM), most hits filed as inhibitors; also: nearly all actives have a fitted effect of over 70% in size
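Compound inhibition of the preformed complex between 50 nM HP1-beta and 50 nM biotinylated H3K9me3 peptide was read by AlphaScreen. Buffer was PBS pH 7.4 with 0.01% Tween-20. Incubations ran 30 min at room temperature, with 10 ug/mL donor/acceptor beads.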
JMJD2A Tudor inh: qHTS Assay for Inhibitors of JMJD2A-Tudor Domain | Lysine-specific demethylase 4A (Homo sapiens), O75164 | AlphaScreen JMJD2A-Tudor / H3K4me3 peptide binding | Potency, µM (doses to about 114 µM), actives largely listed as inhibitors | hit rate 4.4% among 390,000 | AID 504339, 2011; also: nearly all actives have a fitted effect of over 50% in size
G9a inh: qHTS Assay for Inhibitors of Histone Lysine Methyltransferase G9a | G9a H3K9 monomethylation, AlphaScreen, 2 h | Histone-lysine N-methyltransferase EHMT2 (Homo sapiens), Q96KQ7 | hit rate 8.8% among 350,000 | Potency, µM (top dose mostly 102 µM), hits mostly inhibitors; also: nearly all actives have a fitted effect of over 75% in size
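Readings reflect AlphaScreen signal from monomethyl-H3K9 antibody detection. HMT at 20 nM; substrate b-H3K9 500 nM; cofactor SAM 20 uM; 2 h RT reaction; compounds tested as titrations in qHTS with 15 min preincubation.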
Of the large screens only hits and unclear results are named; the others gave an inactive call. Calls follow the shape of the dose curve; as a rule, active = well fitted inhibition curve with a large enough effect; inconclusive = small, poorly fitted or top-dose-only effect; inactive = no such curve, though single readings can be large or run the other way.

CCOc1ccc(S(=O)(=O)N2CCN(c3cccc(C(F)(F)F)c3)CC2)cc1OCC	none (no result: L3MBTL1 block)
O=C(NN=C1c2ccccc2-c2ccccc21)c1ccccc1	BAZ2B block 28µM, L3MBTL1 block 3.2µM, G9a inh 10µM
C=CCOc1ccc(CN(C)CC(O)COc2cccc3ccccc23)cc1 (centres undefined)	BAZ2B block 50µM, HP1b binding inh 35µM, JMJD2A Tudor inh 0.71µM, G9a inh 40µM (no result: L3MBTL1 block)
O=C(O)/C=C/c1ccc(OCc2cccc(F)c2)cc1	JMJD2A Tudor inh 14.1µM (no result: L3MBTL1 block)
CCOC(=O)c1cc(-c2ccccc2)n(CC(=O)Nc2ccc(OC)cc2OC)c1C	JMJD2A Tudor inh 22µM (no result: L3MBTL1 block)
Cc1ccc(CCNC(=O)c2ccc(CSCc3ccc(C)cc3)o2)cc1	none (no result: L3MBTL1 block)
COc1cccc(CN(C(=O)c2cccs2)C2CCS(=O)(=O)C2)c1 (centres undefined)	JMJD2A Tudor inh 56µM (no result: L3MBTL1 block)
N#CCCN(C(=S)NC(=O)c1cccs1)c1ccccc1F	BAZ2B block inconclusive, HP1b binding inh inconclusive, JMJD2A Tudor inh inconclusive, G9a inh 4µM
CC(C)OC(=O)C(C(=O)OC(C)C)=C1SC=CS1	none (no result: BAZ2B block, L3MBTL1 block, HP1b binding inh, JMJD2A Tudor inh)
O=S(=O)(c1ccc(Oc2ccccc2)cc1)N1CCOCC1	none (no result: L3MBTL1 block)
O=C(NCc1cccs1)c1nn(-c2ccccc2F)nc1CO	none (no result: L3MBTL1 block)
O=C(Cc1cccs1)NNC(=S)NC(=O)c1ccccc1	JMJD2A Tudor inh 50.1µM, G9a inh inconclusive
CC(C)c1ccc(OCC(=O)N(Cc2cccs2)C2CCS(=O)(=O)C2)cc1 (centres undefined)	none (no result: L3MBTL1 block)
COc1ccc(-c2cn3nc(SCC(=O)Nc4cc(C)cc(C)c4)ccc3n2)cc1	none (no result: L3MBTL1 block)
CCc1nnc(NC(=O)c2cc(Cl)ccn2)s1	BAZ2B block 20µM, JMJD2A Tudor inh 16µM, G9a inh 79µM (no result: L3MBTL1 block)
C/C(=N\N=c1/sc2ccccc2n1C)c1ccc(N2CCOCC2)cc1	G9a inh 7.9µM
Cc1ccccc1OCC(=O)OCC(=O)Nc1cc(S(=O)(=O)N2CCCCC2)ccc1Cl	none
Cc1cccc(C(=O)NCCC(=O)Nc2nc(C)c(Cc3ccc4c(c3)OCO4)s2)c1	none
CN1CCN(c2ccc(S(=O)(=O)N3CCCCC3)cc2NC(=O)/C=C/c2ccc(Cl)c([N+](=O)[O-])c2)CC1	BAZ2B block inconclusive, HP1b binding inh inconclusive, JMJD2A Tudor inh 44.7µM, G9a inh 35.5µM
O=C(O)C1=C[C@@H](c2ccccc2)C[C@@H](OCCCCO)O1	none (no result: BAZ2B block, L3MBTL1 block, G9a inh)
COc1ccc(NC2CCCN(C(=O)c3ccccc3C(F)(F)F)C2)cc1 (centres undefined)	BAZ2B block inconclusive, G9a inh 40µM (no result: L3MBTL1 block)
COc1ccc(NC(=O)CSc2nc3ccccc3n2CC(=O)N(C)C2CCCCC2)cc1	none (no result: L3MBTL1 block)
Fc1ccc(N2CCN(Cc3cn[nH]c3-c3ccccc3)CC2)cc1	L3MBTL1 block inconclusive, G9a inh 71µM
CC(=O)Nc1ccc(NC(=O)C(C)OC(=O)c2ccc3[nH]c(C)c(C)c3c2)cc1 (centres undefined)	JMJD2A Tudor inh inconclusive, G9a inh 50µM
O=C(c1ccc2nc(N3CCOCC3)sc2c1)N1CCCC1	G9a inh inconclusive
CCOC(=O)c1c(NC(=O)CN2CCN(C(=O)c3ccco3)CC2)sc(C)c1C	none (no result: L3MBTL1 block)
CCN(CC)S(=O)(=O)c1cccc(NC(=O)CCNC(=O)NC23CC4CC(CC(C4)C2)C3)c1	G9a inh 50.1µM
COc1ccc(NC2CCCN(C(=O)CCN3CCOCC3)C2)cc1 (centres undefined)	G9a inh inconclusive (no result: L3MBTL1 block)
COc1ccc(CNC(=O)Cc2cccs2)cc1	none (no result: L3MBTL1 block, G9a inh)
Cc1ccccc1Nc1nnc(SCC(=O)c2c(N)n(C3CC3)c(=O)[nH]c2=O)s1	G9a inh 10µM
